From PubChem BioAssay (NCATS)
Values joined by “and” are separate entries in the source; they are usually repeats but may differ in a detail not shown here. Equal values may be shown once. Results filed as inconclusive are left out. Active and inactive are the calls of the source. Unless noted, calls follow the shape of the dose curve; as a rule, active = well fitted curve in the direction sought with a large enough effect; inconclusive = small, poorly fitted or top-dose-only effect, or another doubt; inactive = no such curve, though single readings can be large; an effect the other way counts as inactive or inconclusive.

Key:
[1] = P-glycoprotein substrates identified in KB-3-1 adenocarcinoma cell line, qHTS therapeutic library screen (AID 1346986); also: nearly all actives have a fitted effect of over 60% in size;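 also: potency is read from the fitted curve at half-maximal effect; potency is for cytotoxicity meaning loss of cell viability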
Procedure, shortened: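 Compounds were tested in dose-response against KB-3-1 and KB-8-5-11 cells at 37 degree C for 72 h, and viability was measured by luminescence. AC50 values came from curve fitting with class-based activity calls.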

[2] = P-glycoprotein substrates identified in KB-8-5-11 adenocarcinoma cell line, qHTS therapeutic library screen (AID 1346987); also: nearly all actives have a fitted effect of over 65% in size; also: potency is read from the fitted curve at half-maximal effect
Procedure, shortened: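 KB-8-5-11: colchicine-selected sub-line of KB-3-1 over-expressing P-gp; assay medium lacked colchicine. 72 h drug exposure at 37 degree C, CellTiter-Glo.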

[3] = NS1 protein of Zika virus - qHTS assay to identify small molecule inhibitors in human HEK 293 cells (AID 1347053); also: series mostly up to about 46 µM; nearly all actives have a fitted effect of over 55% in size
Procedure, shortened: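 Following 20 h seeding, HEK 293 cells took compound, then 1 h later ZIKV MR766 (MOI = 0.5). Incubation ran 24 h at 37 C before TR-FRET detection of NS1; a drop in signal indicates inhibition.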

[4] = qHTS of pediatric cancer cell lines to identify multiple opportunities for drug repurposing: Primary screen for TC32 cells (AID 1347089); also: nearly all actives have a fitted effect of over 60% in size
Procedure, shortened: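 Luminescent ATP read-out (CellTiter-Glo) of metabolically active TC32 cells after 48 h exposure. Concentration-response curves came from 11-point (MIPE, 0.78 nM–46 µM) or 8-point (NPC, 0.59 nM–46 µM) primary titrations; follow-up used 11 points.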

[5] = qHTS of pediatric cancer cell lines to identify multiple opportunities for drug repurposing: Primary screen for A673 cells (AID 1347092); also: nearly all actives have a fitted effect of over 45% in size; also: potency is read from the fitted curve at half-maximal effect
Procedure, shortened: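 Cell viability of A673 measured by CellTiter-Glo ATP luminescence after 48 hours compound exposure. Dilution series spanned 0.78 nM to 46 µM (MIPE, 11-point) or 0.59 nM to 46 µM (NPC, 8-point); bortezomib 2.3 uM positive control.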

[6] = qHTS of pediatric cancer cell lines to identify multiple opportunities for drug repurposing: Primary screen for U-2 OS cells (AID 1347096); also: nearly all actives have a fitted effect of over 50% in size; also: potency is read from the fitted curve at half-maximal effect
Procedure, shortened: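 Viability after 48 h compound treatment at 37C, 500-1,000 cells/well, read as ATP luminescence with CellTiter-Glo. Primary screens used 11-point (MIPE, 0.78 nM-46 µM) or 8-point (NPC, 0.59 nM-46 µM) final concentrations; follow-up screens used 11-point dilutions.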

[7] = qHTS of pediatric cancer cell lines to identify multiple opportunities for drug repurposing: Primary screen for DAOY cells (AID 1347090); also: nearly all actives have a fitted effect of over 55% in size; also: potency is read from the fitted curve at half-maximal effect
Procedure, shortened: (§1)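 Viability measured as metabolically active cells via CellTiter-Glo luminescence following 48 hours of compound exposure, 11-point dilutions in confirmatory testing. 500-1,000 cells/well plated 5 hours before dosing; controls were DMSO and 2.3 µM bortezomib.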

[8] = qHTS of pediatric cancer cell lines to identify multiple opportunities for drug repurposing: Primary screen for SK-N-MC cells (AID 1347093); also: potency is read from the fitted curve at half-maximal effect
Procedure, shortened: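 Metabolically active cells were quantified by ATP-dependent luminescence (CellTiter-Glo, 15 min at room temperature) following 48 h treatment. Cells had been plated at 500-1,000 per well and settled for 5 h beforehand.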

[9] = qHTS of pediatric cancer cell lines to identify multiple opportunities for drug repurposing: Primary screen for NB-EBc1 cells (AID 1347095); also: potency is read from the fitted curve at half-maximal effect
Procedure, shortened: (§2)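 Plated cells (500-1,000 per well, growth media) were allowed to settle for 5 hours, treated with compound dilutions for 48 hours, then lysed with CellTiter-Glo for 15 min at room temperature before luminescence reading.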

[10] = qHTS of pediatric cancer cell lines to identify multiple opportunities for drug repurposing: Primary screen for SJ-GBM2 cells (AID 1347091); also: potency is read from the fitted curve at half-maximal effect
Procedure, shortened: as §1

[11] = qHTS of pediatric cancer cell lines to identify multiple opportunities for drug repurposing: Primary screen for BT-37 cells (AID 1347094); also: potency is read from the fitted curve at half-maximal effect
Procedure, shortened: as §2

[12] = qHTS of pediatric cancer cell lines to identify multiple opportunities for drug repurposing: Primary screen for Saos-2 cells (AID 1347097); also: nearly all actives have a fitted effect of over 40% in size; also: potency is read from the fitted curve at half-maximal effect
Procedure, shortened: as §2

[13] = Natriuretic polypeptide receptor (hNpr1) antagonism - Pilot counterscreen GloSensor control cell line (AID 1347045; calls by dose curve; also: series mostly up to about 38 µM)
Procedure, shortened: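 HEK293 cells carrying the GloSensor cGMP sensor (GIP/pGS-40F) were loaded with 2% GloSensor reagent for 2 h, exposed to compounds for 30 min, and then stimulated with 50 uM sodium nitroprusside for 20 min at room temperature.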

[14] = target: Atrial natriuretic peptide receptor 1 (Homo sapiens) (UniProt P16066); assay: Natriuretic polypeptide receptor (hNpr1) antagonism - Pilot screen (AID 1347049; calls by dose curve;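 also: agonist-evoked cGMP luminescence read 20 min after hNppA addition; series mostly up to about 58 µM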)
Atrial natriuretic peptide receptor 1 (Homo sapiens), sequence (P16066 whole entry, looked up): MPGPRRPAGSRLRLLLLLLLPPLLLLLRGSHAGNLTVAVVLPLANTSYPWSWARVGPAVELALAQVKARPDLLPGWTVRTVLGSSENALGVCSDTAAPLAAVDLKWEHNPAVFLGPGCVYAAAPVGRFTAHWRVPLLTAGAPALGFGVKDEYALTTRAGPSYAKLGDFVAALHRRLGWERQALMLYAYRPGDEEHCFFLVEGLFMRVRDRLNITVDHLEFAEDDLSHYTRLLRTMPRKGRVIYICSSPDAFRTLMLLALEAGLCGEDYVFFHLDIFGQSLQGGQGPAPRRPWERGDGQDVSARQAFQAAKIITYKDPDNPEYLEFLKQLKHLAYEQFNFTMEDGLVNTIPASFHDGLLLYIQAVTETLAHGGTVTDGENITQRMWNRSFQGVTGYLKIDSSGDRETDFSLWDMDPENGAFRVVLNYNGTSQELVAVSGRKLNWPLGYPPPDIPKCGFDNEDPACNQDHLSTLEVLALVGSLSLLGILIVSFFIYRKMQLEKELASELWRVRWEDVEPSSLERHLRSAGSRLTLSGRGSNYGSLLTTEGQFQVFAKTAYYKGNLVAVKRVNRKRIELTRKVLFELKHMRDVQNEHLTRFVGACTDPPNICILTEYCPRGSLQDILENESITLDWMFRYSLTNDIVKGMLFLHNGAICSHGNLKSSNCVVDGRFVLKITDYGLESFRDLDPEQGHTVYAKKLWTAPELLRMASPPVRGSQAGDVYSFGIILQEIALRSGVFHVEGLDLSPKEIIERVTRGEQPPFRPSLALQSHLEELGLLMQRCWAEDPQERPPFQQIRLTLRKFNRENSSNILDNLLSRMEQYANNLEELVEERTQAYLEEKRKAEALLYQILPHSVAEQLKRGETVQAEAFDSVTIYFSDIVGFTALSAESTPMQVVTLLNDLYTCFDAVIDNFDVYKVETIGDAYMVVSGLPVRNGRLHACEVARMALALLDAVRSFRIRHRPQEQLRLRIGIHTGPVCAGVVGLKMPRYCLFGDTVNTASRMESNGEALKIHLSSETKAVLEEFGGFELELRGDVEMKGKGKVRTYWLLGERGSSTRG
Procedure, shortened: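 HEK293 cells expressing hNpr1 and GloSensor cGMP luciferase, 1500/well, loaded with 2% GloSensor reagent 2 h, compound 30 min at room temperature; luminescence read before and 20 min after 0.1 nM hNppA stimulation.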

[15] = target: Atrial natriuretic peptide receptor 2 (Homo sapiens) (UniProt P20594); assay: Natriuretic polypeptide receptor (hNpr2) antagonism - Pilot subtype selectivity assay (AID 1347050; calls by dose curve)
Atrial natriuretic peptide receptor 2 (Homo sapiens), sequence (P20594 whole entry, looked up): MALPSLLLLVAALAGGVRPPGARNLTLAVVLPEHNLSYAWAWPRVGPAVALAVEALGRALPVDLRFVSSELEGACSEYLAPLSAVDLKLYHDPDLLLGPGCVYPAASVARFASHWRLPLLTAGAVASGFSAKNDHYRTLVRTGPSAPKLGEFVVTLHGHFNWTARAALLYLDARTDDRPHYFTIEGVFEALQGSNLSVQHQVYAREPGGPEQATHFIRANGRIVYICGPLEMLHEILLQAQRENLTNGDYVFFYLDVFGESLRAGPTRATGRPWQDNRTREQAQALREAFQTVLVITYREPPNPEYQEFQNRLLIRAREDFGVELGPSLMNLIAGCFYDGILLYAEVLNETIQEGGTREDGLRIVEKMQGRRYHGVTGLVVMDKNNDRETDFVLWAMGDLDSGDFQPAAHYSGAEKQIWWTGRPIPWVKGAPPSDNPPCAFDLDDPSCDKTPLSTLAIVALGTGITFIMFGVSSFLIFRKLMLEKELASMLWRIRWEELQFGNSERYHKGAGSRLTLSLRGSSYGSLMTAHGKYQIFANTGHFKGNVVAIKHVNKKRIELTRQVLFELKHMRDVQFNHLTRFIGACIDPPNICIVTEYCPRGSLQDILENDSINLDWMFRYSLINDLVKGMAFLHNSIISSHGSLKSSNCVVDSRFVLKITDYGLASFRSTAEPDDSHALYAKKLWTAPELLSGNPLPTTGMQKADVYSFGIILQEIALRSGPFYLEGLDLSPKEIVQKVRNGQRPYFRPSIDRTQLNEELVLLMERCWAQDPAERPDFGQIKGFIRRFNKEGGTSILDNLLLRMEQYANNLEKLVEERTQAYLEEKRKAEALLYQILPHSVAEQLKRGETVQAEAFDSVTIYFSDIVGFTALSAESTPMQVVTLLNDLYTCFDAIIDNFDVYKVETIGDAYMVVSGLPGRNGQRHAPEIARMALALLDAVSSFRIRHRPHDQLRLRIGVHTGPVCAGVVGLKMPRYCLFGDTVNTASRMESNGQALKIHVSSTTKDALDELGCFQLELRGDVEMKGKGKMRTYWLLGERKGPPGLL
Procedure, shortened: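 HEK293 cells expressing hNpr2 and a GloSensor cGMP luciferase sensor, 1500/well, preloaded 2 h with 2% GloSensor reagent, compound 30 min, then 1 nM hNppC for 20 min. Antagonism from luminescence after versus baseline pre-read; LOPAC in 1:5 titrations.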

[16] = target: Parathyroid hormone/parathyroid hormone-related peptide receptor (Homo sapiens) (UniProt Q03431); assay: qHTS for PTHR1 Agonists: Optimization Screen against the NCGC LOPAC library (AID 1347079);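 also: GloSensor cAMP luminescence in HEK-293 GP2 cells expressing human PTHR1 with IBMX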
Parathyroid hormone/parathyroid hormone-related peptide receptor (Homo sapiens), sequence (Q03431 whole entry, looked up): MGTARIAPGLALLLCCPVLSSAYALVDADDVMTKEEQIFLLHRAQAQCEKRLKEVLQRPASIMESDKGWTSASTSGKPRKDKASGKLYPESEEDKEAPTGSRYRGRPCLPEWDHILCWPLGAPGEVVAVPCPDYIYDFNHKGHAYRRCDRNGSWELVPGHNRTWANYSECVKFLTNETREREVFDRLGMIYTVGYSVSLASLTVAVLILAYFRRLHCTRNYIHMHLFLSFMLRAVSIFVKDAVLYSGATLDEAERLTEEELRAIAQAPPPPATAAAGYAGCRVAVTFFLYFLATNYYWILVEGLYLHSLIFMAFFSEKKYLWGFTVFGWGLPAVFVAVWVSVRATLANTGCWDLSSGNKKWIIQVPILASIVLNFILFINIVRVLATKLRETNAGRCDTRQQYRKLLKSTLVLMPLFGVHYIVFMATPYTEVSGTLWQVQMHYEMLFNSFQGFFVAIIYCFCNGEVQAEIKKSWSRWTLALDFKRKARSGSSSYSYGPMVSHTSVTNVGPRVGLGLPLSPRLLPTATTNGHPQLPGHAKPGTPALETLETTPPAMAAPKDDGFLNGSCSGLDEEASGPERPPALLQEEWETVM
Procedure, shortened: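 Compounds were tested across a qHTS titration. PTHR1-expressing GP2 cells report cAMP rises via GloSensor luminescence after 1 hr compound exposure at 37C with IBMX present.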

Measured: Potency

CNC(=O)c1ccc2c(C(=Nc3cccc(CN(C)C)c3)c3ccccc3)c(O)[nH]c2c1
inactive: [1] | [2] | [3] | [4] | [6]
active: [5] 11.8 µM

O=C1C(c2c(O)[nH]c3ccccc23)=Nc2ccccc21
active: [7] 0.59 µM | [5] 0.59 µM
inactive: [1] | [3] | [4] | [6]

COc1nccc(-c2c(-c3ccc(F)cc3)ncn2C2CCC(O)CC2)n1 (configuration not stated)
inactive: [1] | [2] | [3] | [7] | [5] | [8] | [9] | [6]

CC(C)Oc1cc(Nc2nc(N[C@@H](C)c3ccc(F)cn3)ncc2Cl)[nH]n1
active: [1] 10.3 µM | [2] 4.69 µM and 8.2 µM | [10] 16.6 µM | [5] 9.35 µM | [8] 4.69 µM | [11] 27.3 µM | [9] 3.32 µM | [6] 23.5 µM | [12] 5.26 µM

OC[C@H]1O[C@@H](Oc2ccc(O)cc2)[C@H](O)[C@@H](O)[C@H]1O
active: [8] 13.2 µM
inactive: [1] | [2] | [3] | [4] | [10] | [11] | [9] | [6] | [12]

Cc1nc2c([nH]1)CCN(C(=O)c1ccc(NC(=O)c3ccccc3-c3ccccc3)cc1)c1ccccc1-2
inactive: [2] | [3] | [4] | [7] | [10] | [5] | [11] | [9] | [6]

CCCCC[C@H](O)C=C[C@H]1[C@H](O)CC(=O)[C@H]1CC=CCCCC(=O)O
inactive: [1] | [4] | [10] | [5] | [9] | [6]

C=C[C@@H]1CN2CCC1C[C@@H]2C(O)c1ccnc2ccc(OC)cc12 (some centres not stated)
inactive: [2] | [3] | [4] | [7] | [10] | [5] | [8] | [11] | [6] | [12]

CC1(COc2ccc3c(c2)ncn3-c2ccc3cccc(N4CCC(N)CC4)c3n2)COC1
active: [1] 10.3 µM | [10] 5.26 µM | [8] 0.001 µM | [11] 0.001 µM | [9] 0.001 µM | [6] 29.6 µM | [12] 16.6 µM

C[C@H]1O[C@@H](n2cc(F)c(=O)[nH]c2=O)[C@H](O)[C@H]1O
active: [2] 18.7 µM | [9] 4.69 µM
inactive: [13] | [14] | [15] | [3] | [16] | [7] | [10] | [6] | [12]

N#Cc1c(N(CC(=O)O)CC(=O)O)sc(C(=O)O)c1CC(=O)O
inactive: [2] | [3] | [4] | [7] | [10] | [5] | [8] | [11] | [9] | [6] | [12]

CNC(=O)[C@H](CC1=CN=C2C=CCC=C12)NC(=O)[C@@H](CC(=O)NO)CC(C)C
inactive: [2] | [3] | [4] | [10] | [6]
active: [7] 0.0296 µM | [5] 0.0469 µM | [8] 0.0059 µM | [11] 0.685 µM

O=C(CO)N1CCC(c2[nH]nc(-c3ccc(Cl)cc3)c2-c2ccncn2)CC1
inactive: [1] | [3] | [7] | [5] | [8] | [9] | [6]

CNc1nc(Nc2ccc(C(=O)N3CCOCC3)cc2OC)ncc1Cl
inactive: [1] | [3] | [4] | [10] | [5] | [11] | [9] | [6]
